Reference: PubChem BioAssay (NCI)
About 83,000 compounds went through this panel and 20% of them were active in at least one assay; those are over-represented in the sample as a whole.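 48-hour exposure, single concentration, 96-well plates; percent growth endpoint where 0 means no net growth. Active: below 10.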 Activity calls are given as the source filed them.

These compounds were tested on CCRF-CEM leukemia (assay: NCI-60 one-dose screen, 48 h (100 = growth as untreated, 0 = no growth, -100 = all killed)). Details: 10 µM unless noted.

Row | Compound | growth
1 | C=C1CC[C@@H]2[C@]3(C)COC(c4cn[nH]c4-c4ccc(Br)cc4)O[C@@H]3CC[C@@]2(C)[C@@H]1C/C=C1/C(=O)OCC1O (some centres not stated) | -6.18% (active)
2 | Cc1cnc(C(=O)NNc2nc3cc(F)ccc3n3c(C(=O)N4CC5CC(C4)N5)ccc23)cn1 | 17% (inactive)
3 | CCCSc1nc(Nc2ccc(S(N)(=O)=O)cc2)c(C#N)c(-c2cc(OC)c(OC)c(OC)c2)n1 | 8.03% (active)
4 | C=C1CCC2C3(C)COC(c4ccccc4)OC3CCC2(C)C1CC(NCc1ccccc1)C1=CCOC1=O (configuration not stated) | 101% (inactive)
5 | C=C1CC[C@@H]2[C@]3(C)COC(c4ccccc4)O[C@@H]3CC[C@@]2(C)[C@@H]1C/C=C1/C(=O)OCC1OC(C)=O (some centres not stated) | -29.3% (active)

These compounds were tested on MOLT-4 leukemia in the same assay as above. Details: 10 µM unless noted.

Row | Compound | growth
6 | O=C(COc1ccc(NC(=O)Nc2ccc(Cl)cc2)cc1)N/N=C/c1ccccc1 | 9.72% (active)
7 | COc1cc(/C=C/C(=O)c2ccccc2)ccc1Oc1nc(Nc2ccc(F)cc2)nc(N(C)C)n1 | 7.1% (active)
8 | CN(C)CCCNC(=O)c1cc(NC(=O)c2cc(NC(=O)c3ccc(/C=C/c4ccccc4)cc3)cn2C)cn1C | -5.97% (active)
9 | COc1ccc(C(=O)/C=C/c2ccc(Oc3nc(Nc4ccc(F)cc4)nc(N(C)C)n3)c(OC)c2)cc1 | 10.8% (inactive)
10 | CN(C)CCOc1ccc(C(=O)C2[C@H](c3ccc(Cl)cc3)[C@@H](c3ccccc3)NC23C(=O)Nc2ccc(Br)cc23)cc1 (some centres not stated) | -52.3% (active)
11 | COc1ccc(-c2ccc(SCC(=O)NCCc3ccc(S(N)(=O)=O)cc3)nn2)cc1 | 68.2% (inactive)
12 | Cc1nc(Nc2ncc(C(=O)Nc3c(C)cccc3Cl)s2)cc(N2CCN(CCCNC(=O)COc3ccc(C4CCC(=O)NC4=O)cc3)CC2)n1 (configuration not stated) | 48.9% (inactive)
13 | C=C1CCC2C3(C)COC(c4ccc(F)cc4)OC3CCC2(C)C1C/C=C1/C(=O)OCC1O (configuration not stated) | 8.65% (active)
14 | O=c1onc(-c2cc3ccccc3nc2Cl)n1-c1cccc2ccccc12 | 24.5% (inactive)
15 | O=C1NC(=O)/C(=C/c2ccccc2OCc2cc3ccccc3nc2Cl)S1 | 85.3% (inactive)
16 | O=C(COc1ccc(NC(=O)Nc2ccc(Cl)c(Cl)c2)cc1)N=Nc1c(O)[nH]c2ccc(Br)cc12 | -3.16% (active)
17 | COc1cccc(/C=C/c2nc3ccccc3c(=O)n2CC(=O)Nc2ccc(Cl)cc2)c1 | 90.6% (inactive)
18 | COc1cc(C2CC(c3cc(OC)c(OC)c(OC)c3)=NN2c2ccccc2)ccc1OCc1ccc(C)cc1 (configuration not stated) | 91.6% (inactive)
19 | CCOP(=O)(OCCCl)c1nc(-c2ccc(C)cc2)oc1NCc1ccccc1 (configuration not stated) | 43.6% (inactive)
20 | Cc1ccccc1[C@H]1C(C(=O)c2ccc(Cl)cc2)C2(N[C@@H]1c1ccccc1)C(=O)Nc1ccccc12 (some centres not stated) | -18% (active)
21 | Cc1ccccc1[C@H]1C(C(=O)c2ccc(Cl)cc2)C2(N[C@@H]1c1ccccc1)C(=O)Nc1ccc(Br)cc12 (some centres not stated) | -2.55% (active)

Row | Compound | growth
22 | Cc1cc(=O)oc2cc(OCCOc3ccc(/C=C/C(=O)Nc4ccccc4N)cc3)ccc12 | 4.54% (active)
23 | Cn1cc(NC(=O)c2cc(NC(=O)c3ccc(/C=C/c4ccccc4)cc3)cn2C)cc1C(=O)NCCCN1CCOCC1 | -23.6% (active)
24 | CCCn1cc(-c2nc(Nc3ccc(C(=O)NCCCCNc4cccc5c4C(=O)N(C4CCC(=O)NC4=O)C5=O)cc3)nc3[nH]ccc23)cn1 (configuration not stated) | -37.9% (active)
25 | COc1c(F)ccc(C(=O)Nc2ccc3nc(NC(=O)C4CCCN(S(=O)(=O)c5ccc(C(F)(F)F)cc5)C4)sc3c2)c1F (configuration not stated) | 47.2% (inactive)
26 | Cn1nc(C(F)(F)F)cc1-c1cc(Cl)c(COc2ccc(Cl)cc2)c(-c2ccc(Cl)c(C(F)(F)F)c2)c1O | -23.1% (active)
27 | COc1ccc2c(c1)c(/C=N/Nc1ccc3ccccc3n1)cn2C | -27.4% (active)
28 | COc1c(F)ccc(C(=O)Nc2ccc3nc(NC(=O)C4CCCN(S(=O)(=O)c5ccc(Br)c(F)c5)C4)sc3c2)c1F (configuration not stated) | 42.5% (inactive)
29 | Clc1cccc(-c2ccc(OCCCN3CCN(c4ccncc4)CC3)cc2)c1 | -47.4% (active)
30 | CC12CC[C@@H]3[C@]4(C)COC(c5cn[nH]c5-c5ccc(Br)cc5)O[C@@H]4CC[C@@]3(C)[C@@H]1CC(C1=CCOC1=O)O2 (some centres not stated) | -0.166% (active)
31 | CC12CC[C@@H]3[C@]4(C)COC(c5cn[nH]c5-c5cccc(Cl)c5)O[C@@H]4CC[C@@]3(C)[C@@H]1CC(C1=CCOC1=O)O2 (some centres not stated) | 12.4% (inactive)
32 | CCCSc1nc(Nc2ccc(S(N)(=O)=O)cc2)c(C#N)c(-c2ccc(Cl)cc2)n1 | 50.4% (inactive)
33 | COc1ccc(-c2nc3ccc(C(=O)NN4C(=O)c5ccc([N+](=O)[O-])cc5C4=O)cc3[nH]2)cc1 | 98.7% (inactive)
34 | C=C1CC[C@@H]2[C@]3(C)COC(c4cn[nH]c4-c4ccc(Br)cc4)O[C@@H]3CC[C@@]2(C)[C@@H]1C/C=C1/C(=O)OCC1O (some centres not stated) | 2.63% (active)
35 | CCCSc1nc(Nc2ccc(S(N)(=O)=O)cc2)c(C#N)c(-c2cc(OC)c(OC)c(OC)c2)n1 | -35.8% (active)
36 | C=C1CCC2C3(C)COC(c4ccccc4)OC3CCC2(C)C1CC(NCc1ccccc1)C1=CCOC1=O (configuration not stated) | 61.1% (inactive)
37 | C=C1CC[C@@H]2[C@]3(C)COC(c4ccccc4)O[C@@H]3CC[C@@]2(C)[C@@H]1C/C=C1/C(=O)OCC1OC(C)=O (some centres not stated) | -28.7% (active)
